Measured values taken from PubChem BioAssay (NCI).
About 79,000 compounds went through this panel and 15% of them were active in at least one assay; those are over-represented in the sample as a whole. Calls of active or inactive are those of the source. No stated cut-off is given here; in the data, active means growth inhibition above about 70%; inactive means the rest.

How the values were obtained:
[1] = NCI Yeast Anticancer Drug Screen. Data for the rad50 strain (AID 155);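 further: 0% = growth of vehicle-only cultures of the same strain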; conditions: S. cerevisiae rad50 strain growth inhibition, stronger effect = higher value
How it was run: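 Genetically altered yeast (DNA repair pathway); compound treatment; growth inhibition vs vehicle ctrl.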

[2] = NCI Yeast Anticancer Drug Screen. Data for the mec2-1 strain (AID 157); conditions: S. cerevisiae mec2-1 strain, stronger effect = higher value
How it was run: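 Vehicle-treated cultures served as reference for growth inhibition of compound-exposed mec2-1 yeast.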

[3] = NCI Yeast Anticancer Drug Screen. Data for the sgs1 mgt1 strain (AID 161);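 further: 0% = growth of cultures given vehicle only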; conditions: S. cerevisiae sgs1 mgt1 strain, stronger effect = higher value
How it was run: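 Test agents were incubated with a DNA-repair-mutant yeast strain. Growth was then read and compared against vehicle-treated controls.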

[4] = NCI Yeast Anticancer Drug Screen. Data for the cln2 rad14 strain (AID 165);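 further: 0% = growth equal to vehicle treated cultures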; conditions: S. cerevisiae cln2 rad14 strain, stronger effect = higher value
How it was run: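 Each compound was tested on cln2 rad14 yeast. Inhibition of growth was calculated against vehicle-exposed controls.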

[5] = NCI Yeast Anticancer Drug Screen. Data for the bub3 strain (AID 167); conditions: S. cerevisiae bub3 mutant strain, stronger effect = higher value
How it was run: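 Yeast carrying a defined mutation is treated with each compound, and growth is compared with that of vehicle-exposed cells to give inhibition.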

[6] = NCI Yeast Anticancer Drug Screen. Data for the mlh1 rad18 strain (AID 175); conditions: S. cerevisiae mlh1 rad18 strain growth inhibition, stronger effect = higher value
How it was run: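 Vehicle-treated cultures served as the reference for growth inhibition in a yeast strain carrying DNA damage repair alterations exposed to each compound.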

[7] = at 5.0 µM (retest, dose inferred, filed as 0.5)
[8] = at 50.0 µM (retest, dose inferred, filed as 5.0)

Measured: growth inhibition

CCOc1ccc2nc(C)cc(C)c2c1
inactive: [1]; [7] -1% | [1]; at 50.0 µM 26.6% | [2]; [7] -23% | [2]; [8] 31% | [2]; at 50.0 µM -13.4% | [3]; [7] -7% | [3]; [8] 60% | [3]; at 50.0 µM -0.25% | [4]; [7] 1% | [4]; [8] 2% | [4]; at 50.0 µM 34.5% | [5]; [7] -8% | [5]; [8] 63% | [5]; at 50.0 µM -17.2% | [6]; [7] -4% | [6]; [8] 63% | [6]; at 50.0 µM 38.6%
active: [1]; [8] 75%

CCCCC(O)(c1ccccc1)C(O)(c1ccccc1)c1c(F)c(F)c(F)c(F)c1F (configuration not stated)
inactive: [1]; [7] 17% | [2]; [7] -3% | [3]; [7] -5% | [4]; [7] 1% | [5]; [7] -8% | [6]; [7] -4%
active: [1]; [8] 99% | [1]; at 50.0 µM 81.1% | [2]; [8] 99% | [2]; at 50.0 µM 96.6% | [3]; [8] 98% | [3]; at 50.0 µM 99% | [4]; [8] 98% | [4]; at 50.0 µM 97.3% | [5]; [8] 96% | [5]; at 50.0 µM 98.6% | [6]; [8] 99% | [6]; at 50.0 µM 97.2%

O=C(CCCCOCCCCC(=O)OCC1CCCO1)OCC1CCCO1 (configuration not stated)
inactive: [1]; [7] -1% | [1]; [8] -2% | [1]; at 50.0 µM 9.1% | [2]; [7] 0% | [2]; [8] 2% | [2]; at 50.0 µM 16.9% | [3]; [7] -91% | [3]; [8] 4% | [3]; at 50.0 µM 45% | [4]; [7] 2% | [4]; [8] -9% | [4]; at 50.0 µM 10.3% | [5]; [7] -4% | [5]; [8] -3% | [5]; at 50.0 µM 13.5% | [6]; [7] -1% | [6]; [8] -12% | [6]; at 50.0 µM 18.1%

CCCCCCCCCCCC(N)c1ccccc1 (configuration not stated)
active: [1]; [7] 99% | [1]; [8] 99% | [1]; at 50.0 µM 99.5% | [2]; [7] 99% | [2]; [8] 99% | [2]; at 50.0 µM 99.5% | [3]; [7] 99% | [3]; [8] 99% | [3]; at 50.0 µM 99.2% | [4]; [7] 99% | [4]; [8] 99% | [4]; at 50.0 µM 99.1% | [5]; [7] 99% | [5]; [8] 99% | [5]; at 50.0 µM 99.2% | [6]; [7] 99% | [6]; [8] 99% | [6]; at 50.0 µM 99.5%

CC1OC(OP(=O)(OCc2ccccc2)OCc2ccccc2)C(OC(=O)c2ccccc2)C(OC(=O)c2ccccc2)C1I (configuration not stated)
active: [1]; [8] 93% | [1]; at 50.0 µM 86.1% | [2]; [8] 95% | [2]; at 50.0 µM 90.6% | [3]; [8] 96% | [3]; at 50.0 µM 90.1% | [4]; [8] 95% | [4]; at 50.0 µM 88.5% | [5]; [8] 77% | [5]; at 50.0 µM 88.9% | [6]; [8] 93% | [6]; at 50.0 µM 85%
inactive: [1]; [7] 50% | [2]; [7] 33% | [3]; [7] 37% | [4]; [7] 29% | [5]; [7] 30% | [6]; [7] 55%

Cc1nc(Nc2ccc(Cl)cc2)sc1C(=O)NNC(=S)NN
active: [1]; [8] 75% | [1]; at 50.0 µM 91.5% | [2]; at 50.0 µM 88% | [3]; [8] 77% | [3]; at 50.0 µM 91.8% | [4]; at 50.0 µM 91.6% | [5]; [8] 93% | [5]; at 50.0 µM 88.3% | [6]; [8] 82% | [6]; at 50.0 µM 88.5%
inactive: [1]; [7] 25% | [2]; [7] -9% | [2]; [8] 64% | [3]; [7] -3% | [4]; [7] 8% | [4]; [8] 65% | [5]; [7] -5% | [6]; [7] -30%

CN(C)c1ccccc1CC(c1c[nH]c2ccccc12)c1c[nH]c2ccccc12
inactive: [3]; [7] 67% | [4]; [7] 50% | [5]; [7] 66%
active: [1]; [7] 82% | [1]; [8] 90% | [1]; at 50.0 µM 84.8% | [2]; [7] 73% | [2]; [8] 93% | [2]; at 50.0 µM 89.5% | [3]; [8] 91% | [3]; at 50.0 µM 87.6% | [4]; [8] 94% | [4]; at 50.0 µM 86.2% | [5]; [8] 91% | [5]; at 50.0 µM 85.2% | [6]; [7] 92% | [6]; [8] 87% | [6]; at 50.0 µM 82%

O=C(O)CC1c2ccccc2-c2ccccc21
inactive: [1]; [7] -5% | [1]; [8] 36% | [2]; [7] -24% | [2]; [8] 24% | [2]; at 50.0 µM 64.5% | [3]; [7] -4% | [3]; [8] 31% | [4]; [7] -3% | [4]; [8] 54% | [4]; at 50.0 µM 43.9% | [5]; [7] -6% | [6]; [7] -7% | [6]; [8] 67%
active: [1]; at 50.0 µM 87.7% | [3]; at 50.0 µM 78.7% | [5]; [8] 82% | [5]; at 50.0 µM 82.8% | [6]; at 50.0 µM 79.3%

CSC(=S)NN=C(c1ccccc1)c1ccccc1
inactive: [1]; [7] 9% | [1]; at 50.0 µM 55.6% | [2]; [7] 13% | [2]; at 50.0 µM 39.4% | [3]; [7] 18% | [3]; at 50.0 µM 69.8% | [4]; [7] 7% | [4]; at 50.0 µM 53.9% | [5]; [7] 0% | [6]; [7] 16%
active: [1]; [8] 97% | [2]; [8] 99% | [3]; [8] 99% | [4]; [8] 91% | [5]; [8] 98% | [5]; at 50.0 µM 86.2% | [6]; [8] 99% | [6]; at 50.0 µM 81.8%
